Screens (PubChem BioAssay)
This is a sample that favours compounds with a hit; in the whole collection about 3.6% have one here.
Sfp PPTase inh: inhibitors of Bacillus subtilis Sfp phosphopantetheinyl transferase; Q9F4F7; Biochemical Sfp PPTase activity, qHTS; Potency, µM, for the others: largest response in the series, negative = inhibition, usual class: inhibitors; hit rate 3.5% among 310,000; AID 1490;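 also: the enzyme is Sfp with the accession as filed and its product quenches rhodamine fluorescence; 0% = enzyme reaction without inhibitor and -100% = no enzyme wells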
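With Hepes-Na pH 7.6 buffer containing 10 mM MgCl2, Sfp (15 nM) modified BHQ-2-YbbR (12.5 uM) using rhodamine-CoA (5 uM). Two reads 30 minutes apart at 525/598 nm yielded each well's rate.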
NPSR antagonist: neuropeptide S receptor (human) antagonism, cAMP; hit rate 1% among 220,000; Potency, µM (doses to about 38.3 µM), inactives show top-dose activity change, negative = inhibition, actives largely listed as inhibitors; CHO-NPSR cells, cAMP TR-FRET, antagonist mode; AID 1461; Q6W5P4; also: % is scaled to controls: 0 for no effect and ±100 for the full control effect; nearly all actives have a fitted effect of over 50% in size
Epigenetic reg: regulators of epigenetic silencing causing reporter derepression in mouse cells; AID 1865; hit rate 0.2% among 280,000; murine LDR cells, GFP reporter derepression, 30 h; Potency, µM (titrated, usually from 53.9 µM), for inactives: at the top dose GFP activation, hits mostly activators; also: % of control where 0% means no effect; nearly all actives have a fitted effect of over 60% in size
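Reporter derepression read as number of fluorescent GFP-positive objects, 20-120 um in size, counted by laser-scanning cytometer. Mouse LDR line with an epigenetically silenced CMV-GFP locus; compound incubation 30 h, 37 C.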
KDM4E inh: inhibitors of human JMJD2E histone demethylase | B2RXH2 | Potency, µM (titrated, usually from 57.1 µM), for the others: at the highest dose activity change, negative = inhibition, usual class: inhibitors | AID 2147 | hit rate 1.6% among 230,000 | JMJD2E catalytic domain, FDH-coupled NADH fluorescence (FDH is formaldehyde dehydrogenase);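 also: 0% = wells with enzyme and -100% = buffer wells without enzyme; nearly all actives have a fitted effect of over 50% in size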
IMPase Li cell: cell-permeable IMPase inhibitors with lithium potentiation | AID 1457 | CHO-M1 cells, IP1 TR-FRET (IP-One), carbachol + lithium | hit rate 0.35% among 210,000 | Potency, µM (titrated, usually from 59.4 µM), inactives show at the highest dose activity, negative = IMPase inhibition, usual class: inhibitors;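 also: IP1 builds up when IMPase is blocked and the TR-FRET signal falls; plate controls were basal vehicle for no effect and high inhibitor control for full effect; nearly all actives have a fitted effect of over 50% in size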
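Steps: plate 2000 CHO-M1 cells per well and culture 16–30 h; add compound and lithium; incubate 30 min, 37C; add d2-IP1 tracer and Eu cryptate anti-IP1 antibody in lysis buffer; read after 10 min at room temperature.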
KAT2A inh: inhibitors of human GCN5L2 histone acetyltransferase | Potency, µM (titrated, usually from 58.9 µM), inactives show at the highest dose activity change, negative = inhibition, usual class: inhibitors | hit rate 0.21% among 390,000 | AID 504327 | Q92830 | GCN5L2 HAT assay, ThioGlo1 CoA-SH fluorescence; also: % is scaled to controls: 0 for no effect and ±100 for the full control effect
Target sequence (Q92830 whole entry, looked up): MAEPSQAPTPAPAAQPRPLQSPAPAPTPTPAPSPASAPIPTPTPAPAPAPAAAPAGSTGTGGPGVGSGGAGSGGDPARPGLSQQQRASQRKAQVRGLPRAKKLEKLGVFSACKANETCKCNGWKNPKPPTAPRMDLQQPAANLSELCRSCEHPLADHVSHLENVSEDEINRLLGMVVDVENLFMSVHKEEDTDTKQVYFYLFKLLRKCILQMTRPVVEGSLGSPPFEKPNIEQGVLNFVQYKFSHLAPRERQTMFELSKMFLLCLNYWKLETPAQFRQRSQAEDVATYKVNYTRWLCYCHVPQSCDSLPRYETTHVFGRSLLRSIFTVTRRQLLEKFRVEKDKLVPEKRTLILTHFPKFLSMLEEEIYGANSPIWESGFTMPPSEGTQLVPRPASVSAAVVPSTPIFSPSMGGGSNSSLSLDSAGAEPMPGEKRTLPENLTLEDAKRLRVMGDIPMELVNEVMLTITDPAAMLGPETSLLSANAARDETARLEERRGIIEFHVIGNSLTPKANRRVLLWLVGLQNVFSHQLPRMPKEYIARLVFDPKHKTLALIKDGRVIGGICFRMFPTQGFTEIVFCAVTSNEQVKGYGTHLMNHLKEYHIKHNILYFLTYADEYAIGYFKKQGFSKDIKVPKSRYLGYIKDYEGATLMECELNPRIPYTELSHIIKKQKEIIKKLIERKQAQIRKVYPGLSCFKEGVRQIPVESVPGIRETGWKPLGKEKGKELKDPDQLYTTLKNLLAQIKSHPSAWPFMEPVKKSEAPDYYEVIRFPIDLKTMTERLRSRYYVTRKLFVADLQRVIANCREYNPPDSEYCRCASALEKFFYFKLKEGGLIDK
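Compounds, pin-transferred from DMSO stocks, meet 20nM GCN5L2 for 15 min before the reaction begins with H3(1-25) peptide (75uM) and acetyl-CoA (70uM). Thiol-reactive ThioGlo1 reports CoA release over 20 min at room temperature.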
Active calls of the source: *; ? = inconclusive; / = no result given; [ ] = remark or other dose. Unless noted, calls follow the shape of the dose curve; as a rule, active = well fitted curve in the direction sought with a large enough effect; inconclusive = small, poorly fitted or top-dose-only effect, or another doubt; inactive = no such curve, though single readings can be large; an effect the other way counts as inactive or inconclusive. Potency is read from the fitted curve at half-maximal effect.

SMILES | Sfp PPTase inh | NPSR antagonist | Epigenetic reg | KDM4E inh | IMPase Li cell | KAT2A inh
C=CC(=O)OCCCCCCOC(=O)C=C | / | / | / | / | -5% | /
CCOC(=O)C1CCN(C(=O)Nc2ccc3nc(-c4ccco4)c(-c4ccco4)nc3c2)CC1 | 14µM* | -21%[46.1 µM] | 1% | ? | 54%[38.3 µM] | ?
CCC(c1nnnn1Cc1ccco1)N(CCN1CCOCC1)Cc1cc2cc(C)ccc2[nH]c1=O (stereo unspecified) | 45µM* | -1%[46.1 µM] | -1% | ? | 15%[38.3 µM] | -1%
Cc1ccc(/C=C2\CCC3=C2OC(N)=C(C#N)C3c2ccc(C)cc2)cc1 (stereo unspecified) | 6% | -6%[46.1 µM] | 11µM* | ? | -5%[38.3 µM] | 5%
Cc1ccc(/C([O-])=C(/C(=S)Nc2ccc(SC(F)F)cc2)[n+]2ccccc2)cc1[N+](=O)[O-] | 13µM* | -10% | 0% | 0% | 11% | 1%
CCCn1c(-c2ccc(F)cc2)nc2c(NCCCN3CCOCC3)nc(C)nc21 | -19% | / | 0% | ? | 3% | /
C=CCC(O)CC1C2C(CC(O)CC=C)C3C1C3C2OC(C)(C)C (stereo unspecified) | 1% | / | 1%[10.1 µM] | / | / | /
COC(=O)c1ccc(C2Nc3cccc4cccc(c34)N2)cc1 | ? | -32% | ? | 8.9µM* | 5% | 0%
C[C@]12CC[C@@H]3c4ccc(O)cc4CC[C@H]3[C@@H]1C[C@H](O)C2O (stereo partly specified) | 2% | / | / | / | / | -10%
O=C(c1ccccc1)c1ccccc1 | -2% | / | -6% | / | 2% | -1%
COc1ccc(CNc2nc(-c3ccco3)nn2S(=O)(=O)c2ccc(Cl)cc2)cc1OC | / | / | 0% | / | / | -18%
C[C@H]1Cc2c(-c3ccccc3)nc3c(c2CO1)CN(C(=O)Nc1cccc(C#N)c1)CC3 | 17% | / | / | 9%[11.4 µM] | 10% | /
CCOc1ccccc1C1N(c2ccc(F)cc2)C(=O)C2CCCN21 (stereo unspecified) | 6% | -9%[46.1 µM] | -1% | -3% | -1%[38.3 µM] | -4%
CCOC(=O)c1cccc(NC(=O)Cn2c(=O)c3cccn3c3ccccc32)c1 | / | / | 1% | / | / | -10%
O=C(NCCc1ccccc1)c1ccc2nc(-c3ccco3)c(-c3ccco3)nc2c1 | 25µM* | ? | 1% | ? | 4%[38.3 µM] | ?
COc1ccc(C2C(=O)N(C3CCCCC3)CC(=O)N2Cc2ccco2)cc1 (stereo unspecified) | 22µM* | -11%[46.1 µM] | 0% | -1% | 20%[38.3 µM] | ?
S=C=Nc1ccc(N=C=S)cc1 | 20% | / | / | / | / | -4%
CCOC(=O)C1=C(C)N=c2s/c(=C\c3cccn3C)c(=O)n2C1c1cccc(OC)c1OC (stereo unspecified) | 16µM* | -24%[46.1 µM] | -1% | 0% | 14%[38.3 µM] | -2%
Cc1ccc(-n2c(=O)[nH]c3sc4c(c3c2=O)CCCC4)cc1 | / | / | -1% | / | / | -9%
Cc1ccc(N2C(=O)[C@@H]3[C@H](C2=O)[C@H]2C=CC=NN2[C@@H]3C(=O)Nc2ccc(Cl)cc2)cc1 | 40µM* | -10%[46.1 µM] | -2% | -20% | -13%[38.3 µM] | -14%
Cc1cc(C)cc(NC(=O)Cc2ccc(NC3=NC4CS(=O)(=O)CC4S3)cc2)c1 (stereo unspecified) | -2% | / | / | / | / | ?
O=C(O)c1ccc(N/N=C/c2ccc(C(F)(F)F)cc2)cc1 | -1% | -22% | 0% | -13% | -3% | -5%
O=c1c(-c2ccccc2)[n+]([O-])c2ccccc2n1O | 40µM* | -8%[46.1 µM] | 0% | ? | 24%[38.3 µM] | -5%
Cc1ccc(-c2nc(-c3ccccn3)no2)cc1 | -4% | -2%[46.1 µM] | -1% | 5% | -11%[38.3 µM] | -15%
C=CC1=C2C=C(C3CC3)N(CCCCO)C=C2C(=O)C(C)(OC(=O)c2ccco2)C1=O (stereo unspecified) | 10% | / | / | ? | 3% | /
SMILES | Sfp PPTase inh | NPSR antagonist | Epigenetic reg | KDM4E inh | IMPase Li cell | KAT2A inh
CC[C@H](C)[C@H](NC(=O)[C@H](Cc1ccc(O)cc1)NC(=O)[C@@H]1CCCN1C(=O)[C@@H](N)CCCN=C(N)N)C(=O)N[C@@H](CC(C)C)C(=O)O | 24% | / | / | / | / | -7%
O=Nc1c(O)[nH]c2ccccc12.[Cu].[O-]/N=C1/C(=[OH+])Nc2ccccc21 | / | / | / | / | -10% | /
CNC(=O)C1(C(F)(F)F)CC(CCCO)CCCO1 (stereo unspecified) | -10% | / | / | / | / | /
CN(C)c1ccc(/C=C/c2cc[n+](C)cc2)cc1 | 3% | ? | 11µM* | 0% | 37%[38.3 µM] | -14%
COCc1[nH]c(=S)c(C#N)cc1C(=O)OC | 8.9µM* | -40% | -1% | 25µM* | / | -19%
COc1cc(N/N=C(\C)c2ccc(O)c(C)c2)nc(-c2ccccc2)n1 | 9% | ? | 16% | 32µM* | 21% | -9%
CCOC(=O)/C=C/CCC/C=C/C(=O)c1ccccc1 | -21% | / | ? | -6% | 7% | /
CCC(=O)NC(c1cccs1)c1cc([N+](=O)[O-])c2cccnc2c1O (stereo unspecified) | 7.1µM* | 8% | 0% | ? | -1% | -7%
Cc1nnc(N/N=C/c2ccc(-c3ccccc3F)o2)n1N | 45µM* | -15% | 0% | ? | -3% | -6%
CN(C)[C@H]1C(=O)C(C(=O)NCN2CCCC2)=C(O)[C@]2(O)C(=O)C3=C(O)c4c(O)cccc4[C@](C)(O)[C@H]3C[C@H]12 | ? | / | / | / | 11% | 1.8µM*
CCOC(=O)c1sc(=NC(=O)c2cccs2)n(C)c1C | 18% | 3.2µM* | 10% | -17% | ? | 7%
N#Cc1cc2c(nc1SCc1nc3ccccc3[nH]1)CCC2 | 56µM* | -13%[46.1 µM] | ? | ? | 10%[38.3 µM] | -16%
COc1ccc(CNC(=O)c2ccc(Cn3nc(C)c([N+](=O)[O-])c3C)o2)cc1 | -28% | 22% | 4.5µM* | ? | 10% | 0%
COc1ccc(OC(C)C(=O)NCc2nc(-c3cccc(C)c3)no2)cc1 (stereo unspecified) | / | / | -1% | / | / | 7%
CCc1ccc(NC(=O)Cn2c(=O)n(Cc3ccc4c(c3)OCO4)c(=O)c3oc4ccccc4c32)cc1 | / | / | 4% | / | / | -6%
